# PubChem BioAssay (NCI)
# The panel holds about 83,000 compounds, 20% with a hit somewhere; the sample as a whole holds those more often.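 48-hour exposure, single concentration, 96-well plates; percent growth endpoint where 0 means no net growth. Active: below 10.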 Values without a mark were called inactive. Activity calls are given as the source filed them.
# Experiments:
# Test in all cases: NCI-60 one-dose screen, 48 h (100 = growth as untreated, 0 = no growth, -100 = all killed)
# Conditions in all cases: 10 µM unless noted
# T-47D breast = test system: T-47D breast
# BT-549 breast = test system: BT-549 breast
# MDA-MB-435 melanoma = test system: MDA-MB-435 melanoma
# SW-620 colon = test system: SW-620 colon
# MCF7 breast = test system: MCF7 breast
# HCT-116 colon = test system: HCT-116 colon
# HCC-2998 colon = test system: HCC-2998 colon
# KM12 colon = test system: KM12 colon
Compound,growth (T-47D breast),growth (BT-549 breast),growth (MDA-MB-435 melanoma),growth (SW-620 colon),growth (MCF7 breast),growth (HCT-116 colon),growth (HCC-2998 colon),growth (KM12 colon)
Nc1nc(N)c(-c2ccc(Cl)c(Cl)c2)c(CBr)n1,91.6%,59.7%,49.8%,42%,76.7%,42%,71.7%,88.7%
CC(C)c1ccc(-n2c(=S)[nH]c3sc4cc(O)ccc4c3c2=O)cc1,105%,91.4%,100%,96.9%,90.1%,98.4%,103%,105%
CNc1nnc2n(-c3ccccc3)c(=O)c3cnn(-c4ccccc4)c3n12,37.1%,74%,98.2%,105%,86.7%,77.7%,112%,87.4%
CCOC(=O)NC(C)C,100%,116%,111%,111%,106%,98.4%,103%,112%
COc1ccc(-c2nc3c(ncc4ccc(=O)[nH]c43)s2)cc1,78.7%,86.4%,80.6%,66.5%,62.5%,79.2%,91%,64.8%
C=CCn1c(C)nc2ccc(Nc3nc(Nc4ccc5nc(C)n(CC=C)c5c4)c4ccccc4n3)cc21,-91% (active),72.1%,-78% (active),-80.5% (active),-87.9% (active),-97.8% (active),-52.7% (active),-84.8% (active)
C#CCOc1cccc(Nc2ncnc3ccc(NC(=O)C=C)cc23)c1,39%,19.5%,43.8%,55.9%,47.6%,32.8%,84.6%,60.4%
C/C(=N\O)c1ccc(Cl)cc1,110%,96%,112%,99.9%,101%,97.5%,95.9%,118%
Oc1ccc(Cl)cc1/C=N\NC(=S)N/N=C/c1cc(Cl)ccc1O,49.9%,52.7%,33.9%,50.3%,28.3%,16%,41.3%,28.6%
COc1cc2oc(-c3cccc(NC(=O)c4ccccc4)c3)cc(=O)c2c(OC)c1OC,50.2%,74.1%,80.7%,91.5%,77.3%,67.7%,87.8%,64.4%
O=C(CN1C(=O)S/C(=C\C(Cl)=C\c2ccccc2)C1=O)NCCc1ccc(O)cc1,11.4%,22.1%,2.68% (active),4.78% (active),20.1%,-78.8% (active),66.8%,5.78% (active)
Cc1c(O)cc(-c2cnc(Nc3ccccc3)s2)c(O)c1C,68.6%,91.8%,101%,104%,82.2%,97.8%,118%,95.9%
CCCCCOC(=O)c1c(C)[nH]c(/C=C2\N=C(c3ccc[nH]3)C=C2OC)c1C,-42.5% (active),2.11% (active),-16.9% (active),-1.61% (active),-61.2% (active),-85.7% (active),-20.1% (active),-13.6% (active)
COc1ccc(Nc2ncc(Br)c(NCCCNC(=O)C3CCCC3)n2)cc1,77.5%,40.4%,63%,41.2%,41.8%,23.6%,69.7%,23%
CC1CN(S(=O)(=O)c2oc(-c3ccc(Cl)cc3)nc2C#N)CC(C)O1 (stereo not drawn),27%,89%,86.4%,-66.1% (active),55.2%,-53.4% (active),105%,100%
CCN(CC)CCn1c2ccc(O)cc2c2sc3cc(O)ccc3c(=O)c21,50.4%,62.1%,40.5%,15.5%,8.08% (active),12.1%,42.3%,29.4%
